# Only some compounds are listed: those with a hit (about 2.4% of all), similar ones and a draw of the others.
# WRN helicase inh: inhibitors of human WRN helicase; Potency, µM (highest dose often 114 µM), without a hit: at the highest dose activity change, negative = inhibition, hits mostly inhibitors; AID 651768; actives 0.46% (n = 360,000); WRN helicase unwinding, fluorescent forked duplex, kinetic; also: % is scaled to controls: 0 for no effect and ±100 for the full control effect; nearly all actives have a fitted effect of over 55% in size
#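 Primary qHTS, 1536-well format. 20 nM WRN + compound, 15 min RT; start with 100 nM forked fluorophore/quencher duplex, 2 mM ATP (final); kinetic read ex 525/em 598 nm.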
# POLK inh: DNA polymerase kappa (human) inhibition; purified Pol kappa, fluorescent DNA synthesis assay, 10 min; actives 0.53% (n = 400,000); Q9UBT6; Potency, µM (series often up to 107 µM), for inactives: at the highest dose activity, negative = inhibition, most hits filed as inhibitors; also: % is scaled to controls: 0 for no effect and ±100 for the full control effect
#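 Here, compound and 10 nM enzyme are combined for 15 min at room temperature; adding 50 nM substrate (final) starts DNA synthesis, tracked by fluorescence at 0 and 10 min against buffer-only wells.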
# POLH inh: blocks human DNA polymerase eta activity. Q9Y253. recombinant Pol eta, fluorescent DNA replication assay. Potency, µM (doses to about 114 µM), inactives show at the highest dose activity change, negative = inhibition, usual class: inhibitors. actives 1.2% (n = 390,000). AID 588591; also: % is scaled to controls: 0 for no effect and ±100 for the full control effect
#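 Pol eta at 10 nM preincubated with compounds 15 min at room temperature; reaction started with fluorescent substrate (50 nM final) and read kinetically at 0 and 10 min.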
# POLB inh: DNA polymerase beta (human) inhibition; P06746; Pol beta primer extension/strand displacement, fluorescence kinetic; Potency, µM (top dose mostly 114 µM), inactives show top-dose activity change, negative = inhibition, usual class: inhibitors; actives 1.3% (n = 340,000); also: % is scaled to controls: 0 for no effect and ±100 for the full control effect
#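 Human Pol beta at 10 nM; strand-displacement substrate 50 nM final. Compound exposure 15 min at room temperature before start, reaction 10 min at room temperature.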
# POLI inh: DNA polymerase iota (human) inhibition; Q9UNA4; Pol iota fluorescent replication assay, 10 min; Potency, µM (doses to about 115 µM), without a hit: at the top dose activity, negative = inhibition, actives largely listed as inhibitors; actives 1% (n = 390,000); AID 588590
#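 Fluorescent replication assay read twice, at 0 min and 10 min after adding 50 nM (final) substrate. Enzyme (10 nM) and compounds were first incubated 15 min at room temperature; enzyme-free buffer wells were negative controls.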
# FEN1 inhibitor: blocks human flap endonuclease 1; actives 0.35% (n = 390,000); Potency, µM (top dose mostly 114 µM), for inactives: at the top dose activity change, negative = inhibition, most hits filed as inhibitors; Recombinant FEN1 flap cleavage, fluorescence, 15 min; P39748; also: % is scaled to controls: 0 for no effect and ±100 for the full control effect; nearly all actives have a fitted effect of over 65% in size
#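 Steps: FEN1 (10 nM) dispensed; compound added by pin tool; 15 min at room temperature; substrate added to 50 nM final; reads at 0 min and 15 min; data normalized and fitted (four-parameter Hill).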
# An asterisk follows results filed as active; ? = inconclusive; · = no result shown; [ ] = remark or other dose. Calls follow the shape of the dose curve; as a rule, active = well fitted curve in the direction sought with a large enough effect; inconclusive = small, poorly fitted or top-dose-only effect, or another doubt; inactive = no such curve, though single readings can be large; an effect the other way counts as inactive or inconclusive. Potency is read from the fitted curve at half-maximal effect.
SMILES,WRN helicase inh,POLK inh,POLH inh,POLB inh,POLI inh,FEN1 inhibitor
Cc1ccccc1OC(C)C(=O)NCCNC(=O)C(C)Oc1ccccc1C (configuration not stated),·,-4%,·,·,50%,-15%
O=C(COC(=O)c1cccnc1Cl)NCc1ccco1,?,-42%,?,16µM*,?,0%
O=C(c1ccc(-n2cccc2)cc1)N1CCOCC1,1%,0%,-11%,12%,12%,5%
COc1ccc(Cl)cc1N(C)C(=O)C(=O)Nc1ccc2nc3n(c(=O)c2c1)CCCCC3,·,-12%,-14%,0%,27%,-4%
Nc1ncc(S(=O)(=O)NCc2ccccc2)cn1,·,-12%[60.1 µM],-13%,36%,6%,-5%
NC(=O)c1cccc2c1C(=O)N(C1CCCCC1)C2,-12%[57.1 µM],?,50µM*,?,?,-11%
NC[C@@H](O)c1ccc(O)c(O)c1,·,12µM*,·,·,·,·
CCN1CCN(C(=O)c2cc(-c3ccco3)nc3ccccc23)CC1,-15%,?,35µM*,·,40µM*,9%
O=C(COc1ccc2oc(-c3ccccc3)cc(=O)c2c1)NCc1ccco1,?,-17%,?,22µM*,?,-8%
O=C1NC(=S)SC1=Cc1cc(Br)ccc1O,?,-15%,50µM*,·,?,?
COc1ccc(OC)c2c(C)c(C)[nH]c12,2%,-10%,-17%,28µM*,-16%,-17%
CC(=O)Nc1ccc(OCC(O)CN2CCN(c3ccc(C)c(Cl)c3)CC2)cc1 (configuration not stated),-1%,-5%,-10%,6%,89µM*,0%
CCOc1ccc(CNC(=O)c2ccc3c(c2)nc2n3CCOC2)cc1OC,·,-15%[60.1 µM],-11%,-8%,-5%,15%
Cc1ccc(C2CC(=O)Oc3cc(C)c(Cl)c(C)c32)cc1 (configuration not stated),·,-15%,·,·,·,·
Cn1c(=O)[nH]c(=O)c2c1nc(NCCO)n2CC(O)COc1ccccc1 (configuration not stated),·,-3%,8%,-21%,?,-3%
N=c1oc2c3c4c(cc2cc1C(=O)Nc1ccccc1)CCCN4CCC3,56µM*,-13%,-12%,12%,62%,-1%
CCC(=O)Nc1cc2c3c(c1)CCN3C(=O)CC2,4%,79µM*,8%,38%,?,-17%
Cc1ccc(CNc2ncccc2-c2nc(-c3ccc(Cl)cc3)no2)cc1,·,1%,-23%,?,28%,16%
O=C(NCc1ccco1)c1ccc(C(F)(F)F)cc1,-5%,0%,-9%,-6%,10%,-16%
CC(C)(C)n1ncc2c(=O)n(Cc3ccc(F)cc3F)cnc21,·,-1%,·,·,-20%,-19%
CCOC(=O)c1ccc(Cl)c(NC(=O)c2ccc(-c3ccccc3)cc2)c1,31%,-18%,-5%,-1%,6%,1%
COc1cccc(C(=O)Nc2ccccc2-c2nnc(-c3cc(OC)ccc3Br)o2)c1,·,4%,-2%,12%,16%,4%
CCOc1ccc2[nH]c(C(=O)N/N=C/c3ccc(OC)cc3)cc2c1,2%,-1%,-9%,15%,-8%,-12%
O=C(Cc1ccccc1)Nc1c(C(=O)N2CCN(c3ccc(F)cc3)CC2)oc2ccccc12,·,2%,-3%,1%,-4%,-16%
